A collection of fitness landscapes (doi:10.1016/j.celrep.2020.107928)
Over roughly 81,000 sequences, “one-hybrid fitness for binding parS DNA” has its median near -0.17; the highest 2% begin near 0.51. Only a selection was taken, and the highest values are over-represented in it overall.

B1: Caulobacter ParB omega fusion; a variant is named by its letters at X, in order, B8GW30 (parent)
chain: MESVVVGEPGMSEGRRGLGRGLSALLGEVDAAPAQAPGEQLGGSREAPIEILQRNPDQPRRTFREEDLEDLSNSIREKGVLQPILVRPSPDTAGEYQIVAGERAWRAAQRAGLKTVPIMVRELDDLAVLEIGIIENVQRADLNVLEEALSYKVLMEKFERTQENIAQTIGKSXSHVANXMRLLXLPDEVQSYLVSGELTAXHARAIAAAADPVALAKQIIEGGLSVRETEALARKAPNLSAGKSKGGRPPRVKDTDTQALESDLSSVLGLDVSIDHRGSTGTLTITYATLEQLDDLCNRLTRGI

Variants of: B1
Test: one-hybrid fitness for binding parS DNA (scaled: cognate 1, non-cognate 0); higher = stronger binding
Settings: with parS DNA site
In short: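 Values were rescaled so that cognate is 1 and non-cognate is 0. Each is a fitness, the log change in a variant's read ratio to wild type from Illumina reads of plasmids before and after selection, with three replicate libraries pooled and variants under 10 reads dropped. Selection of the Caulobacter ParB libraries, four specificity codons randomised, used E. coli USO with a HIS3 reporter, site 19 bp from the promoter, on M9-minus-histidine with 0.1 mM IPTG and 5 mM 3-AT for 48 hours at 37°C.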

Row | Variant | one-hybrid fitness for binding parS DNA
1 | LQQY | ≤ 0.2
2 | RMNP | ≤ 0.2
3 | RMYN | 0.47
4 | RMNS | 0.911
5 | RMYS | 1.01
6 | RMYH | 0.234
7 | RMNH | 0.287
8 | AHEC | ≤ 0.2
9 | EPSR | ≤ 0.2
10 | TPDV | ≤ 0.2
11 | PQMC | ≤ 0.2
12 | RNTR | ≤ 0.2
13 | RNTT | 0.746
14 | RNTH | ≤ 0.2
15 | RNTG | 0.908
16 | RNTN | 0.357
17 | RNTD | ≤ 0.2
18 | RNTC | 0.865
19 | RNTY | 0.368
20 | RNTP | ≤ 0.2
21 | RNTK | ≤ 0.2
22 | RNTS | 0.964
23 | RNTM | 0.233
24 | NCAN | ≤ 0.2
25 | MWTR | ≤ 0.2
26 | DRQW | ≤ 0.2

Row | Variant | one-hybrid fitness for binding parS DNA
27 | ADQL | ≤ 0.2
28 | NGAG | ≤ 0.2
29 | HAPM | ≤ 0.2
30 | HNLP | ≤ 0.2
31 | SYAS | ≤ 0.2
32 | RFDD | ≤ 0.2
33 | RFNG | 1
34 | AFDG | ≤ 0.2
35 | DFNG | ≤ 0.2
36 | RFDG | 0.814
37 | NFNG | ≤ 0.2
38 | LMSV | ≤ 0.2
39 | AAST | ≤ 0.2
40 | SSPQ | ≤ 0.2
41 | THVR | ≤ 0.2
42 | DHYT | ≤ 0.2
43 | GFSS | ≤ 0.2
44 | RYVR | ≤ 0.2
45 | RYKT | 0.708
46 | RYVK | ≤ 0.2
47 | RYKH | ≤ 0.2
48 | RYVT | 0.716
49 | RYKN | 0.394
50 | HYNK | ≤ 0.2
51 | QWNN | ≤ 0.2
52 | PIAM | ≤ 0.2

Row | Variant | one-hybrid fitness for binding parS DNA
53 | LLNT | ≤ 0.2
54 | MIIT | ≤ 0.2
55 | IARP | ≤ 0.2
56 | RGVW | ≤ 0.2
57 | RRKD | ≤ 0.2
58 | RRKN | 0.84
59 | RCKN | 0.463
60 | RRVN | 0.268
61 | RCNM | 0.349
62 | RRKS | 0.684
63 | RRVM | ≤ 0.2
64 | RRKM | 0.802
65 | RRKP | 0.338
66 | RRNM | 0.656
67 | RCKM | 0.402
68 | RRDM | ≤ 0.2
69 | IVNW | ≤ 0.2
70 | TART | ≤ 0.2
71 | ACQS | ≤ 0.2
72 | MKRG | ≤ 0.2
73 | RCRM | 0.365
74 | RRVD | ≤ 0.2
75 | RRVS | 0.708
76 | RRVP | ≤ 0.2
77 | RRYM | 0.206
78 | RCKH | ≤ 0.2

Row | Variant | one-hybrid fitness for binding parS DNA
79 | RRVH | ≤ 0.2
80 | RRKH | 0.623
81 | RRRM | 0.762
82 | GKVS | ≤ 0.2
83 | NRQG | ≤ 0.2
84 | ATIC | ≤ 0.2
85 | YVNR | ≤ 0.2
86 | QQAI | ≤ 0.2
87 | PVHA | ≤ 0.2
88 | RVHA | 0.552
89 | RVIA | 0.522
90 | RVSA | 0.581
91 | RVPA | 0.324
92 | SVIA | ≤ 0.2
93 | DVWA | ≤ 0.2
94 | RVWA | 0.616
95 | NVWA | ≤ 0.2
96 | PVSA | ≤ 0.2
97 | TLSH | ≤ 0.2
98 | DKSV | ≤ 0.2
99 | GGQR | ≤ 0.2
100 | GCKT | ≤ 0.2
101 | HKHC | ≤ 0.2
102 | EMRS | ≤ 0.2
103 | QDPW | ≤ 0.2
104 | RVEA | 0.483

Row | Variant | one-hybrid fitness for binding parS DNA
105 | PVNA | ≤ 0.2
106 | DVMA | ≤ 0.2
107 | EVQA | ≤ 0.2
108 | NVQA | ≤ 0.2
109 | NVYA | ≤ 0.2
110 | NVNA | ≤ 0.2
111 | RVYA | 0.64
112 | RVMA | 0.545
113 | RVNA | 0.602
114 | RVQA | 0.597
115 | FHNR | ≤ 0.2
116 | KHET | ≤ 0.2
117 | LGQH | ≤ 0.2
118 | KKTT | ≤ 0.2
119 | TGPM | ≤ 0.2
120 | PPMA | ≤ 0.2
121 | WVPV | ≤ 0.2
122 | GEND | ≤ 0.2
123 | TSEH | ≤ 0.2
124 | CVLA | ≤ 0.2
125 | NVDA | ≤ 0.2
126 | NVLA | ≤ 0.2
127 | RVDA | 0.556
128 | RVLA | 0.565
129 | DVGA | ≤ 0.2
130 | NVRA | ≤ 0.2

Row | Variant | one-hybrid fitness for binding parS DNA
131 | RVGA | 0.565
132 | DVRA | ≤ 0.2
133 | RVRA | 0.689
134 | PVGA | ≤ 0.2
135 | EWRT | ≤ 0.2
136 | LSNV | ≤ 0.2
137 | LQAW | ≤ 0.2
138 | ESFC | ≤ 0.2
139 | WPSS | ≤ 0.2
140 | KRVW | ≤ 0.2
141 | IRFN | ≤ 0.2
142 | FLDR | ≤ 0.2
143 | MLTT | ≤ 0.2
144 | YVRR | ≤ 0.2
145 | RCPV | ≤ 0.2
146 | NVCA | ≤ 0.2
147 | RVCA | 0.608
148 | KMLT | ≤ 0.2
149 | WVPC | ≤ 0.2
150 | CYWL | ≤ 0.2
151 | QPKK | ≤ 0.2
152 | VRCA | ≤ 0.2
153 | RHVR | ≤ 0.2
154 | RHVQ | ≤ 0.2
